HSF-1 act = HSF-1 activators, primary screen, NIH3T3-HGL cells, MG132 stress, luminescence, single point; NIH3T3-HGL HSF-1 luciferase reporter, 8 h; 100% = twice DMSO control signal; activation, % at 9 µM; 300,000 tested, 1.7% active;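 active means mean replicate activation of at least 50% with a set share of replicates each reaching 50%; inconclusive means only one of those two conditions met; inactive means mean below 50% and too few replicates reaching it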
HSF1 inh = HSF1 inhibitors in luciferase reporter cells, primary screen, cell-based, NIH3T3, luminescence; NIH3T3-HGL HSE-luciferase, MG132-induced, luminescence 8 h; stronger effect = lower value; activity change, negative = inhibition, % at 7.5 µM (by protocol); 300,000 tested, 0.77% active;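 active means more than half of replicate wells show activity change below -50%, luminescence cut by over half; inconclusive means some wells, but at most half, below -50%; inactive means no replicate well below -50%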;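 further: luciferase reports HSF-1 transcriptional activity via heat shock element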
esBAF inh = Bmi1 luciferase reporter increase in mESCs, primary screen, esBAF inhibitor project, mouse ES cells, Bmi1 luciferase knock-in, single point. 24 h; 100% = twice the neutral-well signal. reporter increase, % at 12.5 µM. 350,000 tested, 2% active. AID 602393, 2012; in the data active means activation above about 40%; inconclusive means no clear call, values can overlap the other calls;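 further: a rise in the Bmi1 reporter signal indicates esBAF inhibition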
Vif inh = HIV Vif self-association inhibitors, primary screen, imaging, HEK293T, single point; HEK293T cells, Vif self-association by quenched fluorescence, 24 h; inhibition, % at 7.49 µM; 340,000 tested, 0.35% active; AID 602346, 2012; in the data active means inhibition above about 50%, passing the limit was not always enough; inconclusive means no clear call, values can overlap the other calls; inactive means below about 31%
Each line names hits and unclear results; the compound was inactive in the other large screens. An excerpt weighted towards active compounds, which were near 3.4% of everything screened.

O=C(C1CC1)N1CC[C@@H]2[C@H]1c1cc(Br)ccc1N[C@@H]2CO	esBAF inh 47 (no result: HSF-1 act, HSF1 inh, Vif inh)
NC(=Nc1nc(-c2ccccn2)cc2ccccc12)c1ccccn1	HSF-1 act 57.5, HSF1 inh 57.5 (no result: esBAF inh)
COc1ccccc1CN1CC(C(=O)N2CCCCO2)CCC1=O (configuration not stated)	none
COc1ccc(Cc2c(-c3cccc(Cl)c3)nc3ccc(C)cn23)c(C)c1	esBAF inh 56 (no result: HSF-1 act, HSF1 inh, Vif inh)
N#C/C(=C\Nc1ccc2c(c1)OCCO2)c1nc2ccccc2[nH]1	esBAF inh 44 (no result: Vif inh)
N#C/C(=C\c1ccncc1)c1nc2ccccc2o1	none (no result: esBAF inh)
C[C@@H]1CN([C@H](C)CO)C(=O)Cc2cc(NC(=O)Cc3cn(C)c4ccccc34)ccc2O[C@@H]1CN(C)C	none (no result: HSF-1 act, HSF1 inh, Vif inh)
C[C@@H]1CCCCO[C@H](CN(C)C(=O)c2ccccc2)[C@H](C)CN([C@@H](C)CO)C(=O)c2cc(NC(=O)Nc3ccc(F)cc3)ccc2O1	none (no result: HSF-1 act, HSF1 inh, Vif inh)
N#C/C(=C1/CCCCCN1)c1nc2ccccc2s1	esBAF inh 57
Cc1cccc(NC(=O)CSc2nnc(-c3ccco3)c(-c3ccco3)n2)c1	none (no result: HSF-1 act, HSF1 inh)
CCSc1nnc(NC(=O)c2nc(S(=O)(=O)Cc3ccc(F)cc3)ncc2Cl)s1	none
COc1cccc(C#CC2=CC(=O)CC(C)(C)C2)c1	esBAF inh 133.6 (no result: HSF-1 act, HSF1 inh)
CC(C)c1nnc(NC(=O)c2nc(S(=O)(=O)Cc3ccccc3F)ncc2Cl)s1	HSF1 inh -80.4 (no result: esBAF inh, Vif inh)
N/C(=N\OC(=O)c1ccc(Br)cc1)c1ccccc1	none
O=C1CC(N2CCC(c3nc4ccccc4[nH]3)CC2)C(=O)N1c1ccccc1F (configuration not stated)	HSF-1 act 177
Cc1csc(NC(=O)CCc2nc3ccccc3s2)n1	HSF-1 act 52 (no result: Vif inh)
COc1cc(C)ccc1OCCCCOc1ccccc1C(C)=O	none (no result: esBAF inh)
COc1ccc(Oc2ccc(C(F)(F)F)cc2N)cc1	esBAF inh 42.5
COc1cc(CC(=O)O)c([N+](=O)[O-])cc1OC	none (no result: esBAF inh)
CN1C(=O)C2(Oc3ccccc3C3CC(c4ccccc4)=NN32)c2ccccc21 (configuration not stated)	HSF-1 act 76.2, esBAF inh 95.2
CCOc1ccccc1/C=C/c1onc(C)c1S(=O)(=O)N1CCC(C(=O)N(CC)CC)CC1	HSF1 inh -60
c1coc(-c2nc3nc4ccccc4nc3n2CC2CCCO2)c1 (configuration not stated)	HSF-1 act 56 (no result: esBAF inh)
COc1ccc(NC(=O)Nc2ccc3c(c2)[C@H]2C[C@@H](CC(=O)N(C)C)O[C@H](CO)[C@H]2O3)cc1	none (no result: HSF-1 act, HSF1 inh, Vif inh)
CCOc1ccc(OCCN2C(=O)c3ccccc3C2=O)cc1	esBAF inh 62.9
O=C1CCN(Cc2ccccc2)C=C1c1ccc2ccccc2c1	esBAF inh 63 (no result: HSF-1 act, HSF1 inh)
O=C(Nc1ccc(F)c(Cl)c1)c1cc(C2CCCN(S(=O)(=O)c3ccccc3)C2)on1 (configuration not stated)	none (no result: HSF-1 act, HSF1 inh)
Cc1cccc(C(C)C)c1NC(=O)COC(=O)c1cccc(S(=O)(=O)N2CCc3ccccc3C2)c1	HSF-1 act 56 (no result: esBAF inh)
CCC(=O)Nc1ccc(NC(=O)c2ccco2)c(OC)c1	none
COC(=O)c1cc2ccsc2n1Cc1nc(-c2ccc(Cl)cc2)oc1C	HSF1 inh -79
Cc1noc(C)c1NC(=O)Nc1ccc2c(c1)CC(=O)N([C@H](C)CO)C[C@@H](C)[C@@H](CN(C)Cc1ccc(C(=O)O)cc1)O2	none (no result: HSF-1 act, HSF1 inh, Vif inh)
CCSc1nc2ccccc2n1CC(=O)OC	none
COc1cccc2cc(CC(=O)c3ccc(C)cc3C)c(=O)oc12	esBAF inh 87
Cn1c(CSc2nc3ccccc3n2C)nc2ccccc21	HSF-1 act 70.2
O=C(NCc1ccc(Cl)cc1)c1ccc(Cl)cc1[N+](=O)[O-]	none
Cc1ccnc(NC(=O)c2cccc(S(=O)(=O)N3CCOCC3)c2)c1	esBAF inh 50
COCC1CCN(C(=O)c2cc(COc3ccc(F)cc3Cl)on2)C1 (configuration not stated)	none (no result: HSF-1 act, HSF1 inh, esBAF inh)
CCc1cc(C(=O)c2ccccc2OC)c(N)s1	none
COc1cc2c(cc1OC)C(C)N(S(=O)(=O)c1ccc(C)cc1)CC2 (configuration not stated)	HSF-1 act 60.4 (no result: Vif inh)
C[C@H]1CCCCO[C@@H](CN(C)C(=O)CCCN(C)C)[C@@H](C)CN([C@@H](C)CO)C(=O)c2cc(NC(=O)Nc3ccc(F)cc3)ccc2O1	none (no result: HSF-1 act, HSF1 inh, Vif inh)
CC(O)CNc1ncnc2cc(-c3ccc(F)cc3)sc12 (configuration not stated)	esBAF inh 54
O=C(CSC1=NCCN1)Nc1cccc(C(F)(F)F)c1	HSF-1 act 67.1 (no result: esBAF inh)
COc1ccc(CC(C)Nc2cccc(SC)c2)cc1 (configuration not stated)	HSF1 inh -58.9
COC(=O)c1ccc(/C=C/c2ccc3cccc(OC(C)=O)c3n2)cc1	none (no result: esBAF inh)
Cn1c(NCc2cccs2)nc2ccccc21	esBAF inh 49.7 (no result: Vif inh)
Nc1cc[n+](CC(=O)c2ccc3c(c2)OCCO3)cc1	Vif inh 82
CCOc1cccc(/C=C/c2ccc3cccc(O)c3n2)c1OC	HSF-1 act 143
Cc1ccc(C(=O)NCC(=O)N2CCN(S(=O)(=O)c3cccs3)CC2)s1	none
Nc1ccc(-c2nc3ccccc3s2)cn1	none
Cc1nc(NC(=O)c2ccccc2)sc1-c1csc(NCc2ccccc2)n1	none
CN(C)c1ccc(C(=O)OCC(=O)N2CCCCCC2)cc1	esBAF inh 47
Cc1[nH]n(-c2ccccc2)c(=O)c1C(C[N+](=O)[O-])c1ccccc1Cl (configuration not stated)	HSF-1 act 146
C(=N\Nc1ncnc2ccccc12)/c1ccccc1	esBAF inh 70
CNC(=O)NC(=O)Cn1cnc2sc(-c3ccccc3)cc2c1=O	none (no result: esBAF inh)
Cc1ccccc1S(=O)(=O)N1CC[C@H]2[C@H](CO)Nc3ccc(-c4ccc(C#N)cc4)cc3[C@H]21	none (no result: HSF-1 act, HSF1 inh, Vif inh)
C[C@H](CO)N1C[C@H](C)[C@H](CN(C)C(=O)Nc2ccc3c(c2)OCO3)OCc2ccccc2-c2c(n(C)c3ccccc23)C1=O	esBAF inh 92.9 (no result: HSF-1 act, HSF1 inh, Vif inh)
CN(C)S(=O)(=O)c1cccc(-c2csc(N/N=C/c3ccco3)n2)c1	none

Bioassay records deposited in PubChem BioAssay by Broad Institute.
